The record followed here is the OligoGym collection.
Further: reference of the scale not given here.

In the first assay the target is L1TD1. The assay can be described thus: pooled miR-30 sensor sort-seq; sequence = guide strand. The note with it: shRNA.
Sequence TTGATCTTCTAGACTGTCTATT gave a sensor-assay potency score (higher = more potent) of -0.179. On the same count and under the same terms, as for ATCATTACTATTGTATTCGTTA, the figure is -0.576; as for TACTTCTCAAGTTTTCTTCTGT, 0.707; as for TCTTTCTTCAAGTATGTCCATT, -0.922. As to ATTTGCTGAAACTCTGTCCTAC, the sensor-assay potency score (higher = more potent) worked out at 0.491.

Sequence TTAAATCTAATACCGGAGCTAT registered a sensor-assay potency score (higher = more potent) of -1.12. For TTTGATCTTCTAGACTGTCTAT, the sensor-assay potency score (higher = more potent) was -0.16. Still for that read-out and setting: as for TATTTCTCCAGCTCTATGCTTT, the figure is -0.459; as for TTGGATGTTAGTTCTTCTGTGT, 0.173; as for TTCTTTGACAAATTCATCCTCT, 0.858.

For a further assay, the target named is LAMA2. Described as above. The note with it: shRNA.
Take TATCCAAGAAGTCTTCTCGGGT: the sensor-assay potency score (higher = more potent) is -0.905.

The sequence TACATCTTTAGCTGTGTCGTTG returned a sensor-assay potency score (higher = more potent) of -0.19. On the same count and under the same terms, under TTTGTGAGCAAACATCATCAAG stands -1.56; under TAAATGTCAACTGTCCTCCTAC, 0.301; under TTTGAGTTTATCTATTAGCCGG, -0.671. The same measure, in the same setting: as for TTACATAATAGGCCTGTCCAGT, the figure is -0.57. Same read-out and setting: under TTAAGTAACAATACATTAGTAT stands -0.0119. The sequence TTTATTGTAATTCTTCTTCAGG returned a sensor-assay potency score (higher = more potent) of -0.611. On the same count and under the same terms, as for TAGTTTATTGTAATTCTTCTTC, the figure is -0.313; as for TTGAGTTTATCTATTAGCCGGT, 0.45; as for TTACATATCAGACAGGAGCCAG, -0.545.

In turn, TTGATTGCAGATTCGACACTGC returned a sensor-assay potency score (higher = more potent) of 0.517.

The target in another assay is LAMB3. Described as above. The note with it: shRNA.
Regarding TAGGTCACAGCGCTCTCCCTGC, the sensor-assay potency score (higher = more potent) is -0.878. In turn, TTACTAGCTACACACCAGGGGT came in with a sensor-assay potency score (higher = more potent) of -0.82. The same measure, in the same setting: as for TTTGCATCTAGGATCCGGGAGG, the figure is -1.03; as for TTATTCTCTCAAATCCCTCTTG, -0.105; as for TTTTTTGACTTTGAGTTGCTGG, 0.33. Same read-out and setting: as for TAGGCTGTGCTCAGCATCCGGA, the figure is -0.616; as for TCTTGAAGCTGGAATCTCCTGT, 0.664; as for TCTTCTGCAGAACAGTAGCTGA, -1.16. On the same count and under the same terms, under TTTGACTTTGAGTTGCTGGAAT stands -0.395. Regarding TTCTGCAGAACAGTAGCTGAGT, the sensor-assay potency score (higher = more potent) is -0.497. Take TATTTTTTCAAACTGCTCCCTC: the sensor-assay potency score (higher = more potent) was determined as 0.433. Same read-out and setting: under TCTGACATCTTCCTCCATCTGG stands -0.297.

The target in the next assay is LAMB4. The description is as above. The note with it: shRNA.
Regarding TATTTTGACAAGTTCATCGGTT, the sensor-assay potency score (higher = more potent) stood at 0.404. TTGACTTTTAAGAATTTCCCAG yielded a sensor-assay potency score (higher = more potent) of -0.128. On the same count and under the same terms, under TATTGTATCTTTCAGATCTTGA stands 0.0271. Same read-out and setting: as for TTAGCTGTTTAACTTTTCCTAA, the figure is -0.989; as for TTCACTTATACTTTCGATCTGA, 0.249.

With TTTGTTAGTCCTGTAGTGCTTG, the sensor-assay potency score (higher = more potent) came to 0.084.
